Data as given in PubChem BioAssay (NCATS).
Results filed as inconclusive are left out. Unmarked numbers belong to inactive results. Calls of active or inactive are those of the source. Calls follow the shape of the dose curve; as a rule, active = well fitted cell-killing curve with a large enough effect; inconclusive = small, poorly fitted or top-dose-only effect, or effect the other way; inactive = flat fitted curve, though single readings scatter.

Assay: qHTS of pediatric cancer cell lines to identify multiple opportunities for drug repurposing: Confirmatory screen for control Hh wild type fibroblast cells (AID 1347121); also: nearly all actives have a fitted effect of over 70% in size;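 as to activity, negative = cytotoxic: plate controls were DMSO for no effect and bortezomib for full effect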
Details: viability qHTS; series mostly up to 45.9 µM; activity, negative = cytotoxic: at the top concentration
From the text: Drug repurposing or repositioning has been offered as a strategy for drug development in oncology programs. This approach has special potential for childhood cancers and other rare or orphan diseases, where the expected return on new drug development has been a disincentive to pharmaceuticals.
In this project we exploit the poly-pharmacology of drugs to discover new indications via phenotypic screening of a panel of 19 well-characterized cell lines derived from solid tumors seen in children and adolescents. The goal is to identify approved drugs with previously unrecognized anticancer properties that has the potential to reveal new mechanisms and biological processes involved in carcinogenesis or drug resistance. We employed a titration-based paradigm (quantitative high-throughput screening or qHTS), where all compounds were tested at multiple concentrations for their effect on cell viability. Concentration-response curves (CRCs) were derived directly from the primary screen, and both potency and efficacy values were used to identify compounds with robust bioactivity profiles. We screened the NIH Chemical Genomics Center (NCGC) Pharmaceutical Collection (NPC) and Mechanism Interrogation Plate (MIPE) small molecule collections of approved and investigational compounds against these cell lines; and measured metabolically active cells after 48 hours of compound treatment as a proxy for cell viability.
Assay Submitter: Nathalia J. Martinez, National Center for Advancing Translational Sciences, National Institutes of Health, Rockville, MD, USA; email: natalia.martinez@nih.gov
[1] Shen, M et al. Quantitative high-throughput phenotypic screening of pediatric cancer cell lines identifies multiple opportunities for drug repurposing. Oncotarget 2017 Dec 19;9(4):4758-4772. PMID 29435139.
The cells were obtained from University of North Carolina (UNC), Pediatric Preclinical Testing Program (PPT), and Coriell Institute (CI).
qHTS cell viability assay:
Cells were assayed in growth media at a density of 500-1,000 cells/well. Five microliters of cells were dispensed into 1,536-well, white, solid-bottom, TC-treated plates (Greiner Bio One) using a multidrop dispenser and incubated at 37 degrees C, 5% CO2, under a humidified atmosphere for 5 hours. Twenty-three nanoliters of compounds and controls (neutral control DMSO or positive control bortezomib at final concentration of 2.3 µM) were subsequently transferred by Kalypsys pintool. For primary screens, the MIPE collection was tested at 11-point dilutions (final concentrations range from 0.78 nM to 46 µM) and the NPC collection at 8-point dilutions (final concentrations range from 0.59 nM to 46 µM). Compounds tested in follow-up screens were assayed at 11-point dilutions. Cells were incubated for 48 hours, followed by addition of 3 µL of CellTiter-Glo (Promega). After a 15 min incubation at room temperature, samples were analyzed for luminescence intensity using a ViewLux High-throughput CCD imager equipped with clear filters.
Potency is read from the fitted curve at half-maximal effect.

| Compound | activity, negative = cytotoxic [%] | Potency |
| --- | --- | --- |
| ClC1=C(Cl)C2(Cl)C(CBr)CC1(Cl)C2(Cl)Cl (stereo not drawn) | 16.9 | – |
| CN(C)C(=S)SSC(=S)N(C)C | 12.9 | – |
| CCc1ccc(C2CCNCC2)cc1 | -10.7 | – |
| CC1Sc2c(C(=O)O)c(=O)c3cc(F)c(N4CCNCC4)cc3n21 (stereo not drawn) | 12.2 | – |
| COc1ccc(C(=O)N2CCCC2=O)cc1 | 4.25 | – |
| C[C@@H]1C[C@@H]([C@H](O)CC2CC(=O)NC(=O)C2)C(=O)[C@@H](C)C1 | – | inactive |
| COc1ccc2c(C(=O)c3ccc(Cl)cc3)c(C)n(CC(=O)O)c2c1 | 7.01 | – |
| CN1[C@@H]2CC[C@H]1CC(OC(=O)c1cc(Cl)cc(Cl)c1)C2 (stereo partly drawn) | -8.55 | – |
| O=C(O)Cc1ccccc1 | -3.83 | – |
| COC(=O)C1=CCCN(C)C1 | 3.13 | – |
| CC[n+]1c(-c2ccccc2)c2cc(N)ccc2c2ccc(N)cc21 | – | 9.27 µM (active) |
| CCCCCCCCC(=O)NCc1ccc(O)c(OC)c1 | 2.07 | – |
| Cc1ccc([N+](=O)[O-])[c]2c1[O][Hg]2 | – | 16.5 µM (active) |
